# Results published in paper PMC5540273 (PLoS ONE, 2017).
# Test system: MAP3K15
# Settings: concentration: 1 μM, replicates: in singlicate; n = 1
# 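Note: KINOMEscan kinase panel screen.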
row,SMILES,%Inh
1,COC(=O)c1c(-c2ccccc2)c2cc(Br)ccc2c(=O)n1Cc1ccc(S(C)(=O)=O)cc1,26%
2,Cc1nnc(-c2ccc(C)c(-c3ccc(C(=O)O)cc3)c2)o1 [GW608005],14%
3,COc1cc2nccc(Nc3ccc(OCc4ccc(NC(C)=O)cc4)cc3)c2cc1OC.Cl [GW440135],0%
4,Cc1nc(N(C)[C@H]2CN(C(=O)CC#N)CC[C@H]2C)c2cc[nH]c2n1,0%
5,Nc1nc(N)c2nc(-c3ccccc3)[nH]c2n1 [SKF-12778],12%
6,Cl.c1ccc(Cn2cnc3cc(Nc4ncnc5ccccc45)ccc32)cc1 [GW272142],0%
7,COC(=O)c1c(-c2ccccc2)c2cc(Br)ccc2c(=O)n1Cc1ccc(NC(=O)CCC(=O)O)cc1,18%
8,O=C(Nc1ccc2c(c1)OCO2)NC1CCN(c2ccnc(NCc3ccc(F)cc3)n2)CC1 [GSK1379859],0%
9,Cc1ccccc1COc1cc(-n2cnc3cc(Cl)ccc32)sc1C(N)=O [GW813349],1%
10,Nc1n[nH]c2ncc(-c3ccccc3)cc12 [SB-517081],0%
11,COc1ccc(-c2coc3ccc(-c4nnc(SCc5cccc(C#N)c5)o4)cc23)cc1,0%
12,Cc1cccc(-c2nc(Nc3ccc4c(cnn4C)c3)c3ccccc3n2)n1 [GW876731],0%
13,CN(C)c1cc(-c2ccc3c(N)n[nH]c3c2)nc(N)n1 [GSK2219329],0%
14,COc1cc2ncn(-c3cc(OCCCc4ccccc4)c(C(N)=O)s3)c2cc1OC [GSK205189],0%
